Measured values as given in PubChem BioAssay (Tox21).
“And” between values parts separate entries of the source, which are not always exact repeats. Equal values may be shown once. Inconclusive results are not listed. A call without a number means that no potency is given here. A structure can be active in one record and inactive in another. The source made the active and inactive calls. Calls come from the whole dose curve; as a rule, active = well fitted curve in the direction sought with a large enough effect in the repeat runs; inconclusive = weak or mixed curves; inactive = no such curve, though single readings can be large; an effect the other way counts as inactive or inconclusive.

Legend:
[1] = Caspase-3/7 induction in CHO-K1 cells by small molecules, qHTS cell viability counter screen (AID 1346979); note: nearly all actives have a fitted effect of over 35% in size; note: potency is the fitted concentration of half-maximal effect
Outline: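 Multiplexed with Caspase-Glo 3/7 in CHO-K1 cells, this counter screen added CellTiter-Fluor after 16hr of compound exposure and recorded fluorescence 1hr later.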

[2] = Caspase-3/7 induction in CHO-K1 cells by small molecules, qHTS assay (AID 1346980); note: nearly all actives have a fitted effect of over 15% in size
Outline: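 Wild-type cells were seeded at 1,500 per well and settled 5 hr at 37 C, 5% CO2, then exposed to DMSO-dissolved compounds for 17 hr. Caspase-Glo 3/7 reagent was added, and luminescence was read after 30min at room temperature.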

[3] = Caspase-3/7 induction in HepG2 cells by small molecules, qHTS cell viability counter screen (AID 1346981); note: nearly all actives have a fitted effect of over 30% in size; note: potency is the fitted concentration of half-maximal effect; for activity change, negative = cytotoxicity: series mostly up to about 92 µM
Outline: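 Fluorescence read-out of live-cell protease activity (CellTiter-Fluor) after 1 hr with reagent. This was measured in the same wells as the caspase-3/7 luminescence, on HepG2 cells exposed to DMSO-dissolved compounds for 16 hr at 37 C.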

[4] = molecular target: Nuclear receptor subfamily 1 group I member 2 (Homo sapiens) (UniProt O75469); test: Human pregnane X receptor (PXR) small molecule agonists, qHTS assay (AID 1346982); note: nearly all actives have a fitted effect of over 35% in size; note: potency is the fitted concentration of half-maximal effect
Chain of Nuclear receptor subfamily 1 group I member 2 (Homo sapiens) (O75469 whole entry, looked up): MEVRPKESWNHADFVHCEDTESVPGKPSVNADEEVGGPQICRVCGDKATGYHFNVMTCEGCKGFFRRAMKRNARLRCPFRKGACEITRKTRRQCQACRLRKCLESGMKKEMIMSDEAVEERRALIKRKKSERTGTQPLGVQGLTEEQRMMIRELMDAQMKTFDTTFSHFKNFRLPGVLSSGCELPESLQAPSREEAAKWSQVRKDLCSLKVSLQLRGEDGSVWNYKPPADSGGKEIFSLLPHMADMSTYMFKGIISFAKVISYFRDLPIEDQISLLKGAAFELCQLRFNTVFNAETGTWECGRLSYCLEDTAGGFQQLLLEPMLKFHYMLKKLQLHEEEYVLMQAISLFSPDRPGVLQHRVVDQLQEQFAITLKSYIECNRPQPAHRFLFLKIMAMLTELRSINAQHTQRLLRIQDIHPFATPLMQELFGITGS
Outline: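 HepG2 PXR-Luc reporter line, 5% charcoal-stripped FBS; 5 hr pre-incubation, compound (DMSO) 24 hr at 37 C/5% CO2; ONE-Glo 30 min RT; luminescence read-out.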

[5] = molecular target: Cytochrome P450 2D6 (Homo sapiens) (UniProt P10635); test: Cytochrome P450 Family 2 Subfamily D Member 6 (CYP2D6) small molecule antagonists: luciferase reporter qHTS assay (AID 1671196); note: nearly all actives have a fitted effect of over 50% in size; note: potency is the fitted concentration of half-maximal effect; for activity change, negative = inhibition: series mostly up to about 120 µM
Chain of Cytochrome P450 2D6 (Homo sapiens) (P10635 whole entry, looked up): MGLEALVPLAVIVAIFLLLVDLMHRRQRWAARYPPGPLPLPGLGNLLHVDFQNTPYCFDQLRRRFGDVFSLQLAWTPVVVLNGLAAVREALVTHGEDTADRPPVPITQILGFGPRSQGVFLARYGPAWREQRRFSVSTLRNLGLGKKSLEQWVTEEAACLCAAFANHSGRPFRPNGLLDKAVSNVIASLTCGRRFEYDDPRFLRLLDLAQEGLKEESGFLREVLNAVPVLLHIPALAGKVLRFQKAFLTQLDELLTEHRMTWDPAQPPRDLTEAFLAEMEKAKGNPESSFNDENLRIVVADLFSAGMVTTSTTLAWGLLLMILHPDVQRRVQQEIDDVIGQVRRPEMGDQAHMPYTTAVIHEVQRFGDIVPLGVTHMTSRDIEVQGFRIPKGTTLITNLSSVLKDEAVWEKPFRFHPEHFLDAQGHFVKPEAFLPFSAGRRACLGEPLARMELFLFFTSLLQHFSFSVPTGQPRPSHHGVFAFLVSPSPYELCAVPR
Outline: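 Luminogenic proluciferin substrate, CYP2D6 enzyme; 10 min RT preincubation with compound, NADPH regeneration system added, 1 h RT. Stop/detection reagent, 20 min RT, luminescence read (RLU). Signal proportional to CYP activity.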

[6] = molecular target: Cytochrome P450 2C19 (Homo sapiens) (UniProt P33261); test: Cytochrome P450 Family 2 Subfamily C Member 19 (CYP2C19) small molecule antagonists: luciferase reporter qHTS assay (AID 1671197); note: nearly all actives have a fitted effect of over 65% in size; note: potency is the fitted concentration of half-maximal effect; for activity change, negative = inhibition: series mostly up to about 120 µM
Chain of Cytochrome P450 2C19 (Homo sapiens) (P33261 whole entry, looked up): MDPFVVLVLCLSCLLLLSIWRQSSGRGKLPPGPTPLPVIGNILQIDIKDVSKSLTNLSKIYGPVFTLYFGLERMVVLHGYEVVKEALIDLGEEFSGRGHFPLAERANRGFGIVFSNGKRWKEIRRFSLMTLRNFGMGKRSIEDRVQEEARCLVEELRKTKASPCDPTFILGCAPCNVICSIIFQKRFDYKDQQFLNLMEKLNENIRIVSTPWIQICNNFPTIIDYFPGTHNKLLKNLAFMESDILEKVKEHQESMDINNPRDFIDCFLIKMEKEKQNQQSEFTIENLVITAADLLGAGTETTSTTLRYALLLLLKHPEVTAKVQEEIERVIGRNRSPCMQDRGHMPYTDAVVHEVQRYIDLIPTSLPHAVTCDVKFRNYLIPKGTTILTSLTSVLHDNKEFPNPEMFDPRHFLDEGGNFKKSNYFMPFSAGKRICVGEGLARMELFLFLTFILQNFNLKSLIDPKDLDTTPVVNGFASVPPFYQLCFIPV
Outline: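 Light output is proportional to CYP2C19 activity: proluciferin substrate is converted to luciferin, then detected by a luciferin detection reagent that also stops the 1 h, 37C NADPH-driven reaction. Ketoconazole serves as positive control.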

[7] = molecular target: Cytochrome P450 2C9 (Homo sapiens) (UniProt P11712); test: Cytochrome P450 Family 2 Subfamily C Member 9 (CYP2C9) small molecule antagonists: luciferase reporter qHTS assay (AID 1671198); note: nearly all actives have a fitted effect of over 50% in size; note: potency is the fitted concentration of half-maximal effect; for activity change, negative = inhibition: series mostly up to about 120 µM
Chain of Cytochrome P450 2C9 (Homo sapiens) (P11712 whole entry, looked up): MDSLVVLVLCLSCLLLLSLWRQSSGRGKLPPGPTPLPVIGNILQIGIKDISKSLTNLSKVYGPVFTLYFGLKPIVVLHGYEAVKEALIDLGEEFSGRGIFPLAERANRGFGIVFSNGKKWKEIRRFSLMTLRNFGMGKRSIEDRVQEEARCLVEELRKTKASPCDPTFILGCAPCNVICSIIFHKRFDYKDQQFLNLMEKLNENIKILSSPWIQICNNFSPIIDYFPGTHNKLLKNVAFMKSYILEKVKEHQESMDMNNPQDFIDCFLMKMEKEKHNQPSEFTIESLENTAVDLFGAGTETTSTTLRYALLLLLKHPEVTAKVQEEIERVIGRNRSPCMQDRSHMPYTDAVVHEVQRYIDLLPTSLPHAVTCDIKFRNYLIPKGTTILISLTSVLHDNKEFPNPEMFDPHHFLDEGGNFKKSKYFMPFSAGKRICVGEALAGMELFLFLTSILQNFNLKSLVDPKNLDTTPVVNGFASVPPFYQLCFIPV
Outline: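 CYP2C9 activity was measured with a P450-Glo proluciferin substrate. Enzyme–substrate mix was held with compound for 10 min at room temperature, then NADPH regeneration solution was added for 1 h at 37C. Luciferin product was read as luminescence.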

[8] = molecular target: Cytochrome P450 1A2 (Homo sapiens) (UniProt P05177); test: Cytochrome P450 Family 1 Subfamily A Member 2 (CYP1A2) small molecule antagonists: luciferase reporter qHTS assay (AID 1671199); note: nearly all actives have a fitted effect of over 50% in size; note: potency is the fitted concentration of half-maximal effect; for activity change, negative = inhibition: series mostly up to about 120 µM
Chain of Cytochrome P450 1A2 (Homo sapiens) (P05177 whole entry, looked up): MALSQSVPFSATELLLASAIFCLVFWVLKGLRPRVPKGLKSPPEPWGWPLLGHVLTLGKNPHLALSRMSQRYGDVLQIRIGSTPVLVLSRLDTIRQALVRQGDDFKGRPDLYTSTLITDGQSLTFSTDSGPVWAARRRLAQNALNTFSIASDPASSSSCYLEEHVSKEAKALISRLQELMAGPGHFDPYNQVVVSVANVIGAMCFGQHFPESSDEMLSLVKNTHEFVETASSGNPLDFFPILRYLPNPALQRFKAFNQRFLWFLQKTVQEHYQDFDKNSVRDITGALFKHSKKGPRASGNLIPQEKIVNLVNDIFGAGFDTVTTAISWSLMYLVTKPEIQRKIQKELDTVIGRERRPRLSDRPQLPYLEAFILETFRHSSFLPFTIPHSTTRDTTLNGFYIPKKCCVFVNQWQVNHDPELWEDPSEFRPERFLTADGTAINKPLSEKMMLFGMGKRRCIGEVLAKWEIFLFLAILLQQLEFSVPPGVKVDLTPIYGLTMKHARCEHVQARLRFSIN
Outline: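 Luminescence readout (relative luminescence units) after luciferin detection reagent, 20 min RT. Preceded by 1 h room-temperature CYP1A2 reaction with NADPH regeneration solution following 10 min compound preincubation with enzyme and proluciferin substrate. Furafylline positive control.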

[9] = molecular target: Voltage-gated inwardly rectifying potassium channel KCNH2 (Homo sapiens) (UniProt Q12809); test: Human Ether-a-go-go-Related Gene (hERG) channel small molecule antagonists: fluorescence cell-based qHTS assay (AID 1671200); note: nearly all actives have a fitted effect of over 50% in size; note: potency is the fitted concentration of half-maximal effect;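 for activity change, negative = inhibition: hERG-expressing U2OS cells given a thallium stimulus after FluxOR II dye loading; series mostly up to about 77 µM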
Chain of Voltage-gated inwardly rectifying potassium channel KCNH2 (Homo sapiens) (Q12809 whole entry, looked up): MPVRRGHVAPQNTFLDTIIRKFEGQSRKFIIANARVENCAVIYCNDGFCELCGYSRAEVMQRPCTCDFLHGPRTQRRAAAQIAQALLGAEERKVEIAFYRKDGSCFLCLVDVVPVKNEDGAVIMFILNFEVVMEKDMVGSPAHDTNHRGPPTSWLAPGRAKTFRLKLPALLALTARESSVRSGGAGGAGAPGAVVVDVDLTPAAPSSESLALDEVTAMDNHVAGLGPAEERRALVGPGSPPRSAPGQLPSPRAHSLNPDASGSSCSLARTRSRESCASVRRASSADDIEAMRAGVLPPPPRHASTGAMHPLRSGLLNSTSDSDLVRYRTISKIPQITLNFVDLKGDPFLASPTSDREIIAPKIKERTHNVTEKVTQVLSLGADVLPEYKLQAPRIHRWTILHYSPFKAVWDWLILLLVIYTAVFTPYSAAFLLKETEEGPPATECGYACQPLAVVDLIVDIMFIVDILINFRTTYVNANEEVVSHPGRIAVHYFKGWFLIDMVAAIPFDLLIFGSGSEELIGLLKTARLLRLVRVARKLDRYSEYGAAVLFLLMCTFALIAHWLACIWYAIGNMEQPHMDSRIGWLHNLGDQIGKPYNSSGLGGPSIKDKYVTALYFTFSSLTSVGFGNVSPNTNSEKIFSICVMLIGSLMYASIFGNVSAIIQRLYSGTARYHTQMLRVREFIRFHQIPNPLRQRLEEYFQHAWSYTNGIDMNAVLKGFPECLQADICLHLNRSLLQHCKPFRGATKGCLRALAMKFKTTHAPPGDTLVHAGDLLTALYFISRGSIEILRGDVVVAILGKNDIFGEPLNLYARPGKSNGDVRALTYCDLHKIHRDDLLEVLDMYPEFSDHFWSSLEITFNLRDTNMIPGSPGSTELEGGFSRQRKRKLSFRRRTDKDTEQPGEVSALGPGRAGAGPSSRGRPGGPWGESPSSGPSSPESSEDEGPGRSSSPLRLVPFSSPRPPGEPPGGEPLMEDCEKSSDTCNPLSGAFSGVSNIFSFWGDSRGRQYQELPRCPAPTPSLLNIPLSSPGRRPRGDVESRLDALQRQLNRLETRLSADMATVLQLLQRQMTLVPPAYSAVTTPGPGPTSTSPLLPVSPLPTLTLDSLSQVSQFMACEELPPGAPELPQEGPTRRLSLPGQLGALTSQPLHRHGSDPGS
Outline: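 Cell line hERG-U2OS; dye FluxOR II, 1 h RT dark; Tl+ stimulus; ex 480/em 540 nm, read each second for 2 min.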

[10] = molecular target: Cytochrome P450 3A4 (Homo sapiens) (UniProt P08684); test: Cytochrome P450 Family 3 Subfamily A Member 4 (CYP3A4) small molecule antagonists: luciferase reporter qHTS assay (AID 1671201); note: nearly all actives have a fitted effect of over 50% in size; note: potency is the fitted concentration of half-maximal effect; for activity change, negative = inhibition: series mostly up to about 120 µM
Chain of Cytochrome P450 3A4 (Homo sapiens) (P08684 whole entry, looked up): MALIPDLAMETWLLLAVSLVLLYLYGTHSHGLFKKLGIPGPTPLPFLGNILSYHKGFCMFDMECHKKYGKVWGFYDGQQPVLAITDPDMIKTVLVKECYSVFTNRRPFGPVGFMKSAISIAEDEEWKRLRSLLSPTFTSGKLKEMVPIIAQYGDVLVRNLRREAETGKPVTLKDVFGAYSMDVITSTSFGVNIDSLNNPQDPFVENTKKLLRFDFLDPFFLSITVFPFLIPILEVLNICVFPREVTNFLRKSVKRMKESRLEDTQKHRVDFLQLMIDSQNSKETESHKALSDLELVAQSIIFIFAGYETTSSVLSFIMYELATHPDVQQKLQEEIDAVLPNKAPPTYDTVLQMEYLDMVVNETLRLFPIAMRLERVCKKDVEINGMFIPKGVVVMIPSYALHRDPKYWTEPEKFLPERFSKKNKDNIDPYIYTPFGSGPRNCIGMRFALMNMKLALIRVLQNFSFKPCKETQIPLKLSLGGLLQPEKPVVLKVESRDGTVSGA
Outline: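 Room-temperature assay throughout: 10 min compound–enzyme/substrate preincubation, 1 h reaction after NADPH regeneration solution, 20 min detection. Luciferin formed from proluciferin substrate is quantified by luminescence.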

Compound | Potency [1] | Potency [2] | Potency [3] | Potency [4] | Potency [5] | Potency [6] | Potency [7] | Potency [8] | Potency [9] | Potency [10] | caspase-3/7 activation [2] | activity change, negative = cytotoxicity [3] | activation [4] | activity change, negative = inhibition [5] | activity change, negative = inhibition [9] | activity change, negative = cytotoxicity [1] | activity change, negative = inhibition [8]
CC1=CCC(=O)O1 | inactive | inactive | inactive | inactive | inactive | inactive | inactive | inactive | inactive | inactive | – | – | – | – | – | – | –
Clc1nc2ccccc2s1 | inactive | inactive | inactive | inactive | inactive | inactive | inactive | – | inactive | inactive | – | – | – | – | – | – | –
CC(=O)Nc1ccc(O)cc1 | inactive | inactive | inactive | inactive | 32.9 µM (active) and inactive | inactive | inactive | – | inactive | – | – | – | – | – | – | – | –
CO[Si](CCCNCCNCCN)(OC)OC | inactive | inactive | inactive | inactive | inactive | inactive | inactive | inactive | inactive | inactive | – | – | – | – | – | – | –
c1ccc(Sc2ccccc2)cc1 | inactive | inactive | inactive | inactive | inactive | 7.1 µM (active) | inactive | 31.7 µM (active) | – | inactive | – | – | – | – | – | – | –
c1ccc(Nc2cccc3ccccc23)cc1 | 61.9 µM (active) | inactive | inactive | 61.9 µM (active) and 30.6 µM (active) | 32.1 µM (active) | 5.09 µM (active) and 10 µM (active) | 36.1 µM (active) and 35.6 µM (active) | 6.41 µM (active) and 17.8 µM (active) | 35.1 µM (active) and 17.4 µM (active) | 36.1 µM (active) and 79.6 µM (active) | – | – | – | – | – | – | –
O=C(O)CC(=O)O | inactive | inactive | inactive | inactive | 71.2 µM (active) | inactive | inactive | 63.4 µM (active) | inactive | inactive | – | – | – | – | – | – | –
S=C(SSSSSSC(=S)N1CCCCC1)N1CCCCC1 | 7.56 µM (active) | – | – | – | – | – | 7.83 µM (active) | – | – | – | 1.75% [at 19 µM] (inactive) | 7.87% [at 19 µM] (inactive) | 19.2% [at 19 µM] (inactive) | -19.3% [at 23.6 µM] (inactive) | -18.7% [at 15.8 µM] (inactive) | – | –
CCOC(/C=C(\C)CCC=C(C)C)OCC | inactive | inactive | inactive | inactive | inactive | – | inactive | inactive | inactive | inactive | – | – | – | – | – | – | –
CCCCCCCC(OC)OC | inactive | inactive | inactive | inactive | – | inactive | inactive | inactive | inactive | inactive | – | – | – | – | – | – | –
CCC1CCCCC1 | inactive | inactive | inactive | inactive | – | inactive | inactive | inactive | inactive | inactive | – | – | – | – | – | – | –
Cc1cccc(N(C)C)c1 | inactive | inactive | inactive | inactive | inactive | – | inactive | inactive | inactive | inactive | – | – | – | – | – | – | –
CN(C)CCN1CCOCC1 | inactive | inactive | inactive | inactive | – | inactive | inactive | inactive | inactive | – | – | – | – | – | – | – | –
CCOCN(C(=O)CS(=O)(=O)O)c1c(C)cccc1CC | inactive | inactive | inactive | inactive | inactive | – | – | inactive | inactive | – | – | – | – | – | – | – | –
CCCCCCCCCCCCCOP(=O)(O)O | inactive | inactive | inactive | inactive | inactive | 79.6 µM (active) | – | – | inactive | inactive | – | – | – | – | – | – | –
CCC(C)c1cc([N+](=O)[O-])cc([N+](=O)[O-])c1OC(=O)OC(C)C (stereo not given) | 61.1 µM (active) | inactive | 61.1 µM (active) | 61.1 µM (active) | – | 11.2 µM (active) | 35.6 µM (active) | 2.52 µM (active) | inactive | – | – | – | – | – | – | – | –
CCCCCCCCCCc1ccccc1 | inactive | inactive | inactive | inactive | inactive | inactive | inactive | – | – | inactive | – | – | – | – | – | – | –
C=C/C=C/C=C/CCCCC | – | – | – | – | – | – | 16.9 µM (active) | – | – | 16.9 µM (active) | 0.387% [at 19 µM] (inactive) | -1.07% [at 19 µM] (inactive) | 9.15% [at 19 µM] (inactive) | -25.6% [at 23.6 µM] (inactive) | -12.1% [at 15.8 µM] (inactive) | -1.73% [at 19 µM] (inactive) | -9.41% [at 23.6 µM] (inactive)
CC(C)(C)c1n[nH]c(=O)n(N)c1=O | inactive | inactive | inactive | inactive | – | inactive | inactive | inactive | inactive | inactive | – | – | – | – | – | – | –
NC(=O)c1ccccc1N | inactive | inactive | inactive | inactive | – | 35.8 µM (active) | inactive | 31.9 µM (active) | inactive | inactive | – | – | – | – | – | – | –
